What was measured:
Assay type in all cases: functional
Plasmodium falciparum [1] = test: GSK_TCMDC: Inhibition of Plasmodium falciparum 3D7 in whole red blood cells, using parasite LDH activity as an index of growth. Test compounds present at 2uM
Plasmodium falciparum [2] = test: GSK_TCMDC: Inhibition of Plasmodium falciparum Dd2 in whole red blood cells, using parasite LDH activity as an index of growth. Test compounds present at 2uM
HepG2 = test: GSK_TCMDC: Percent inhibition of human HepG2 cell line. Test compounds present at 10uM.

SMILES	Inhibition (Plasmodium falciparum [1]) [%]	Inhibition (Plasmodium falciparum [2]) [%]	Inhibition (HepG2) [%]
Cc1cccc2nc(-c3ccc(-c4ccc(CN5CCN(c6ccc(C#N)cn6)CC5)cc4)s3)[nH]c12.O=C(O)C(F)(F)F	98	44	10
COc1ccc(NC(=O)Nc2ccc(-c3ccc(-c4nc5cccc(C)c5[nH]4)s3)cc2)cc1	100	96	74
Cc1cc(=NN=CC=Cc2ccccc2)c2cc(F)ccc2[nH]1	100	36	8
COc1ccc(C2CC(=O)C3=C(C2)NC(C)=C(C(=O)OC(C)C)C3c2cccc(O)c2)cc1OC (stereo unspecified)	100	85	0
CC(C)(C)c1ccc(CN2CCCCC(NC(=O)c3cc(-c4ccccc4F)cs3)C2)cc1.O=C(O)C(F)(F)F (stereo unspecified)	100	99	6
CN1CCC(C(=O)N(Cc2ccc(-c3ccc(CNCCc4ccccc4)cn3)cc2)C2CCN(Cc3ccccc3)CC2)CC1.O=C(O)C(F)(F)F	100	99	24
Cc1ccc(-n2nc3ccc(NC(=O)c4ccc([N+](=O)[O-])o4)cc3n2)cc1C	94	95	20
CC(C)CN1CCN(c2nc(C#N)c3c(c2C(=S)NC2CCCCC2)CC(C)(C)OC3)CC1	100	99	0
Cl.O=c1cc(NCCCNCc2csc(Br)c2Sc2ccc(Cl)cc2)[nH]c2ccccc12	95	83	5
Br.CCOC(=O)c1cc(Cl)cc(Cl)c1OCCCON1C(=N)N=C(N)NC1(C)C	93	97	70
C=C(NC(=O)c1cc(C)cc(C)c1)C(=O)OC	95	0	21
Cn1cnc2c(Nc3ccncc3)nc(-c3ccc4ccccc4c3)nc21	96	66	55
CC(CC(=O)NCC1(c2ccc(F)cc2Cl)CCOCC1)C(=O)c1ccc(Cl)cc1 (stereo unspecified)	99	91	6
COc1cc2ccccc2c(OC)c1CCNCCCCNCCc1c(OC)cc2ccccc2c1OC.CS(=O)(=O)O	99	30	100
CCCN(CCC)c1nn2c(=O)c(C(=O)N3CCN(Cc4ccccc4)CC3)cnc2s1	84	89	0
Cl.O=C(C=Cc1ccc(C(=O)Nc2ccc(C3=NCCN3)cc2)cc1)Nc1ccc(C2=NCCN2)cc1	97	100	0
COc1cc(NCCCNCC2c3ccccc3Oc3ccccc32)nc2ccccc12.O=C(O)C(F)(F)F	99	66	99
COc1ccc(-c2ccc([N+](=O)[O-])cc2C(=O)NCC(C)Oc2ccc(C(F)(F)F)cc2)cc1 (stereo unspecified)	100	81	6
CC(C)CCN1CCCN(Cc2ccc(C(=O)NCc3ccc(Cl)cc3)cc2)CC1.O=C(O)C(F)(F)F	84	0	16
Cc1ccc(Nc2nc3cc(Nc4ccnc(Nc5cccc(CS(C)(=O)=O)c5)n4)ccc3o2)cc1.O=C(O)C(F)(F)F	100	81	55
NS(=O)(=O)c1cccc(Nc2nccc(-c3cnn4ncccc34)n2)c1	89	89	39

SMILES	Inhibition (Plasmodium falciparum [1]) [%]	Inhibition (Plasmodium falciparum [2]) [%]	Inhibition (HepG2) [%]
Nc1nc2c(ncn2COC(COCc2ccccc2)COCc2ccccc2)c(=O)[nH]1.Nc1nc2ncn(COC(COCc3ccccc3)COCc3ccccc3)c2c(=O)[nH]1	86	57	18
CCN(CC)CCOc1c(Cl)cc(Cl)cc1CNCCCNc1cc(=O)c2ccccc2[nH]1	97	6	11
N#Cc1ccc(-c2ccc(C(=O)NCCCCN3CC=C(c4ccc5c(c4OCC4CC4)CCCC5)CC3)cc2)cc1	100	83	22
CCCCCCN1CCCN(Cc2cccc(NC(=O)c3cc4ccccc4s3)c2)CC1.O=C(O)C(F)(F)F	88	53	31
O=S(=O)(c1ccccc1)C1CC1	89	65	0
Cc1cc2[nH]c(-c3ccc(C(=O)NCCCN4CCN(c5cccc(Cl)c5)CC4)cc3F)nc2cc1Cl	99	79	0
Cc1cccc2nc(-c3ccc(-c4ccc(C(=O)NCCN5CCCC5)cc4)s3)[nH]c12	100	13	20
CC(C)CCN1CCC(Oc2ccc(NC(=O)c3ccccc3)cc2Cl)CC1.O=C(O)C(F)(F)F	87	88	17
Cc1cc(C)cc(NC(=S)NCCCCN2CCN(c3cccc(Cl)c3)CC2)c1	88	13	11
Nc1ccnc(N2CCC(CCOc3ccnc4cc(Cl)ccc34)CC2)c1.O=C(O)C(F)(F)F	100	99	34
COc1cc2c(cc1C(F)(F)F)N(C(=O)Nc1cc(Br)cc(-c3cccnc3)c1)CC2	96	34	8
O=C(Nc1cccc(-c2nn3ncccc3c2-c2ccnc(Nc3cccc(C(F)(F)F)c3)n2)c1)c1c(F)cccc1F	97	68	49
O=C(Nc1ccccc1)N(Cc1ccccc1-c1cccc(CNC2CCCC2)c1)C1CCN(Cc2ccccc2)CC1.O=C(O)C(F)(F)F	100	84	36
O=C(/C=C/c1cc(C(F)(F)F)ccc1F)NCCCCCN1CCC(c2c[nH]c3ccccc23)CC1	88	4	39
Fc1ccc(-c2cncc(Nc3ccncc3)n2)cc1	88	11	8
CC1(C)CCC(C)(C)c2c1ccc(C1CCN(CCCCNC(=O)c3ccc(-c4ccc(C#N)cc4)cc3)CC1)c2O	100	85	81
Br.Oc1ccc(CCNCCCCCCNCCc2ccc(Cl)c(Cl)c2)cc1O	100	2	21
CCN(CCCN1CCCCC1)c1cc(C)nc(Nc2ccc(C(F)(F)F)cc2)n1.O=C(O)C(F)(F)F	100	99	26
CCc1nc2nc(C)cc(Nc3cc(C)cc(C)c3)n2n1	96	96	21
FC(F)(F)c1ccc2[nH]c(-c3ccc(-c4ccc(CNCCN5CCNCC5)cc4)s3)nc2c1.O=C(O)C(F)(F)F	94	79	17
Oc1ccc2[nH]c(-c3cccc(F)c3)nc2c1CN1CCC(N2CCCC2)CC1	100	54	0

SMILES	Inhibition (Plasmodium falciparum [1]) [%]	Inhibition (Plasmodium falciparum [2]) [%]	Inhibition (HepG2) [%]
COc1ccc2c(c1)[nH]c1c(C=Cc3ccccc3)nccc12.O=[N+]([O-])O	91	6	19
O=C(Nc1ccsc1)Nc1cccc(-c2cccc(-c3nc4cc(F)ccc4[nH]3)c2)c1	100	41	46
CCN(CCO)CCc1cccc(Nc2nccc(-c3c(-c4ccc(NC(=O)N(CC)CC)cc4)nn4ccccc34)n2)c1.Cl	100	95	46
CC(C)NCc1ccc(-c2cccc(NC(=O)c3cccc(Cl)c3)c2)cc1.O=C(O)C(F)(F)F	100	87	24
O=c1cc(NC[C@H]2CCC[C@@H]2NC2CCCc3c2[nH]c2ccccc32)[nH]c2ccccc12 (stereo partly specified)	100	25	6
CC(Cc1ccc(OCc2ccccc2)cc1)Nc1nc(O)c2ccccc2n1.Cl (stereo unspecified)	98	96	2
Brc1cc(Br)c2c(c1)C(NCCCNc1nc3ncccc3[nH]1)CCN2.O=C(O)CCC(=O)O (stereo unspecified)	99	83	5
O=C(N[C@H]1CCN(CCc2ccc(O[C@H]3CCNC3)c(F)c2)C1)c1ccc(Cl)c(Cl)c1.O=C(O)C(F)(F)F	95	23	39
COc1ccc(CN(C)Cc2cc(C(C)C)c(C)cc2O)cc1F	98	98	1
COc1ccc(OCCON)cc1.Cl	98	0	0
CCN(CC)CCN(Cc1ccc(-c2ccc(C(F)(F)F)cc2)cc1)C(=O)Cn1nc(-c2ccc(C(F)(F)F)cc2)ccc1=O	100	83	44
Cl.O=C(O)CNCC(O)c1ccccc1 (stereo unspecified)	96	0	7
COc1ccc(C(C(=O)NC2CCN(C[C@H](O)c3ccnc4ccc(OC)cc34)CC2)N2CCN(c3ccc([N+](=O)[O-])cc3)CC2)cc1 (stereo partly specified)	99	80	17
COc1cc2c(cc1C(F)(F)F)N(C(=O)Nc1cccc(-c3ccc(CN(C)C)cc3)c1)CC2	100	93	95
Cc1[nH]c2c(NCc3ccc(F)cc3)nccc2c1C	83	0	63
CCN(CC)CCNc1ccnc2[nH]c3ccc([N+](=O)[O-])cc3c12	100	76	6
O=C(O)C(F)(F)F.Oc1ccc(CN2CCC(NCc3cccc(C(F)(F)F)c3)CC2)cc1	100	64	10
O=C(Nc1cccc(-c2cccc(-c3nc4ccccc4[nH]3)c2)c1)c1csnn1	90	27	31
Cc1c(CNCCCNc2nc3ccccc3[nH]2)[nH]c2cc(Cl)cc(Cl)c12	100	0	59
COc1ccc(S(=O)(=O)N2CCC3(CC2)OCC(=O)NC3c2ccc(Cl)c(Cl)c2)cc1 (stereo unspecified)	91	44	0
